These results are taken from PMC12136788.

T1: UNK ZnF1-3 (human, UniProt Q9C0B0 31-174)
T1 sequence: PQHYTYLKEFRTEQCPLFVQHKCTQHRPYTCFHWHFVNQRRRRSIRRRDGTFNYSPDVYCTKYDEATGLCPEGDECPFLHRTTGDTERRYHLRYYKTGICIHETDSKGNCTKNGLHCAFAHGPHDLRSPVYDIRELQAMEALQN

B1: chr2:42509997:42509998:+_ENSG00000143924_ENST00000318522|hu_mus|hu_hu_hu_mus_True|28_48 (ssRNA)
RNA: GGGAGUUCUACAGUCCGACGAUCUCGCUGAGUCCUCUCCUCAUAAUUAAACAGGACUACCACUGAGGCGAUAAAAUAAACUAUCUCCCCGGUCGGAAGCAGGUAUACAUUAGCUCUACAGUCCUUUCCUCGAUAACCGUAUACCAACAGAGGAUUGAGCAUCA
B2: chr3:108363203:108363204:-_ENSMUSG00000068732_ENSMUST00000090546|mus_hu|FALSE|FALSE (ssRNA)
RNA: GGGAGUUCUACAGUCCGACGAUCCCAGGUUUUGAGACGAGGUACUUUCUUGAAGUAGGCACAGGUGCAAACAAAGAGCAAACCAAACACCAGAAUCCCAUCCAAGGAGUACACGUUCGUCAUGGCGGCUGGCCCUGGACCUGGCAACAGAGGAUUGAGCAUCA
B3: chr2:216981417:216981418:+_ENSG00000079246_ENST00000392132|hu_hu|hu_hu_hu_mus_True|48_58 (ssRNA)
RNA: GGGAGUUCUACAGUCCGACGAUCCUGAUACUGGUCCUUGCCAGCAAGGGCAUUAUCAGUGCCAUCUGUGCCAUAGAGGACUAAAGCAAUCUCAUCCUUGCUCUCCGAAAAUACCUGUCGUUGGACAAACAUAGUCAUCACUUUCAACAGAGGAUUGAGCAUCA
B4: 91404753_91404873_2338_CDS_ENSG00000122482_ENST00000337393|human|control|control (ssRNA)
RNA: GGGAGUUCUACAGUCCGACGAUCAGGUUUUUGGUCAACGCUGCUUUUAAUUGUAACAUUCUUAUGAGGAGAGCUGUUUUGAUUGCACAUGUUUACACCUGAUUGGGCAAUGCUUUUCCGAGCUUUCUGUAUUCUGUGUGGCCGCAACAGAGGAUUGAGCAUCA
B5: chr2:153593888:153593889:+_ENSMUSG00000027479_ENSMUST00000028981|mus_mus|FALSE|FALSE (ssRNA)
RNA: GGGAGUUCUACAGUCCGACGAUCCUCAGUAGUGGGUAACACAUUUUGCAGAGUUCGCCAAACAAAGGAAUUGAAUAGGCUAUGGGUAAAGCAAUUGAGGGAGAAUUAAGGAAUGAAGUAUUUUAAAUAUUAAUAUUUCAGUCACAACAGAGGAUUGAGCAUCA
B6: chr2:153593888:153593889:+_ENSMUSG00000027479_ENSMUST00000028981|mus_hu|FALSE|FALSE (ssRNA)
RNA: GGGAGUUCUACAGUCCGACGAUCAGUAGUGGGUGAGACACAUUUUGCAGAAUCCUGCCAAACAAAGGAACUGAAUAGGCUGUGGGCAAAGCAAAUGAGGGAGAGUUAAGGAAUGAAGUAUUUUAAAUAUUAAUAAUUAAUUCACAACAGAGGAUUGAGCAUCA
B7: 77768493_77775406_9844_CDS_ENSG00000091656_ENST00000521891|human|control|control (ssRNA)
RNA: GGGAGUUCUACAGUCCGACGAUCACUGCUGAGAGACAGGGCAGGAGACGAAGUAGCUGAAGUAGGAAACCCAAGCAUGCCUGCACCGGGAGGUGUUAAAGUGUUUGAAUUUUGUGGAAAUCCCGGCAAGGAGGAUGGACCGUUCAACAGAGGAUUGAGCAUCA
B8: chr6:39351226:39351227:-_ENSMUSG00000029922_ENSMUST00000031985|mus_hu|FALSE|FALSE (ssRNA)
RNA: GGGAGUUCUACAGUCCGACGAUCGACAAAGUUAGAUGUGAUCCGGCAUUCUGGGCAGGACUUUAUGAUCUUGCUCUCAAAUUGCUUAGCACUCCUCCACUUGCGAAUGCACUUGAGACAGUAGGUGUGGUUGCAGUUGGAGAGCAACAGAGGAUUGAGCAUCA
B9: chr3:54535082:54535083:-_ENSMUSG00000027752_ENSMUST00000029316|mus_mus|FALSE|FALSE (ssRNA)
RNA: GGGAGUUCUACAGUCCGACGAUCGCAGGCAUCCAAAAUGUUCCCAUCGUAGUCUAGACAAAUGAGGUCACAGUAUAGAACCCAAGCAAGCUUGCCUGGAGAAAUGCAUAAAUCCUCUUUCUUAAUCACCUGUGAGUUGUCAACCAACAGAGGAUUGAGCAUCA
B10: chr4:144447494:144447495:+_ENSG00000153147_ENST00000283131|hu_hu|motif|central (ssRNA)
RNA: GGGAGUUCUACAGUCCGACGAUCCCAGUUGUGUAAUGUAGACUUAGGAACCAAAACCAUAUGAGGCCCAGGAAUGUUUCGGUAAUGUUUCAUGUACCCAAGAAGAGAAAUUGUUUGAAGAGUCUUUCCUAGGCCCAUUUCAUCCAACAGAGGAUUGAGCAUCA
B11: chr2:69570450:69570451:+_ENSMUSG00000042133_ENSMUST00000090858|mus_hu|FALSE|FALSE (ssRNA)
RNA: GGGAGUUCUACAGUCCGACGAUCACAAAGACAACGAAAGUUCUCGCAUGUUUUGGGGCACACAUCAGAAAAUAAUUCAAAGACAACUCUUCCAGCAGGUUGAUUGUUAAUGGCAAUGUCAAAAAAACAUCGAGGACGUUGAACCAACAGAGGAUUGAGCAUCA
B12: chr11:75578338:75578339:+_ENSMUSG00000020849_ENSMUST00000067664|perfect_dup|FALSE|FALSE (ssRNA)
RNA: GGGAGUUCUACAGUCCGACGAUCAAAGGGGAGGGGAGAAAAAAAAAAAAGAAAAAGAAAGAAAAACAACAGGGCAGGAACCUAAAUUCUGAGACCAAAUGUGAAAGUCAAAUUUGGUGGUUCUCAGUGACAAUGGGGAACUUCCAACAGAGGAUUGAGCAUCA
B13: 36153137_36166621_529_CDS_ENSG00000145604_ENST00000274255|human|control|control (ssRNA)
RNA: GGGAGUUCUACAGUCCGACGAUCCGCUAGGCGAUACCACCUCUUACAAACACCAGAGACCUUUAGCAGCUCAGGGAGGCACAGACAGGAAAAGAUUCCCAAGAGCAGCUCAUCCGGAAGGGAGUCCCAUGAAACACCUGGAAACAACAGAGGAUUGAGCAUCA
B14: chr7:116176368:116176369:+_ENSMUSG00000031028_ENSMUST00000033341|mus_hu|FALSE|FALSE (ssRNA)
RNA: GGGAGUUCUACAGUCCGACGAUCAGACACACACAUACACAGACGGACACAGAGCACCUUGGAGCCAGAAGGAAAGGAAAGCUAGACUUGGAGAAGAGUUGGGGAAGUGAACUUCACCACUCUGCAGAAUUGUUCUGGGGCAGACAACAGAGGAUUGAGCAUCA
B15: chr4:124323795:124323796:+_ENSG00000164056_ENST00000339241|hu_hu|motif|central (ssRNA)
RNA: GGGAGUUCUACAGUCCGACGAUCCCAUGAGUUAGACCUUGGCAACAGGGGAAGAGAAGGUGGGAAACAGGGAAAAAUUCGGAAGAAAACAAAAACAAAAACAAAAACAAAAAACAGCCACAACUUGAAAGCUAAAAGUUCAGGCAACAGAGGAUUGAGCAUCA
B16: chr4:99801976:99801977:-_ENSG00000151247_ENST00000280892|hu_hu|motif|central (ssRNA)
RNA: GGGAGUUCUACAGUCCGACGAUCAACACAUUUAUGGAUUCUGGGGAUGUGUACUGUAAUUCUUUGAUUGGGAUAGUGGAAACUCGGGCCAAAAAAAAAAAAAAAAAUGAACACAGAAGUACAAGACAAAGGCGAAUGAGACUUCAACAGAGGAUUGAGCAUCA
B17: chrX:7701523:7701524:-_ENSMUSG00000031166_ENSMUST00000033506|mus_mus|FALSE|FALSE (ssRNA)
RNA: GGGAGUUCUACAGUCCGACGAUCCAGGCAAGUGUGGGGUCCACCCAAACAGUAGCUGCCAAUGUUGGGGAGUUUGACAACCUAACCUGGUGAAAGCCCCGUGGUUGAACUUAACAUUCUGCACCUAAUUUCCCUACUGCUGUCCAACAGAGGAUUGAGCAUCA
B18: chr4:124323795:124323796:+_ENSG00000164056_ENST00000339241|hu_hu|FALSE|FALSE (ssRNA)
RNA: B15 RNA with G80U, G81A
B19: chr15:103023242:103023243:-_ENSMUSG00000009575_ENSMUST00000118152|mus_hu|FALSE|FALSE (ssRNA)
RNA: GGGAGUUCUACAGUCCGACGAUCAACAUCUGAACUAGCAGCUUUGAUGAGGGGUGGGGGGCAGAAAAUUUGCCGAGUCACUAAGUAGUUCCAGUCUUGGAGACAGCUCAGUGAGGACCAAAGCCUGUGUGUCAGGCUUAAACUCAACAGAGGAUUGAGCAUCA
B20: chr7:135839593:135839594:+_ENSMUSG00000042105_ENSMUST00000151237|mus_hu|FALSE|FALSE (ssRNA)
RNA: GGGAGUUCUACAGUCCGACGAUCAGAAUCAGUCACUUCAACAGAGUAAAGCUCUAAAGACACCAGACGAACCAAUACUUGUUGGAAUAUGCCAUACAACUUUCUUACUGUGGGGAUUACAGGGGCAGCCCUGGUUCUGUGUGGCAACAGAGGAUUGAGCAUCA
B21: 18505133_18505253_973_CDS_ENSG00000101310_ENST00000262544|human|control|control (ssRNA)
RNA: GGGAGUUCUACAGUCCGACGAUCUUCACAGCUUAGCUCAUGAACCUGCACCAUCCUUCCAAAUGUGAUCAGACCCACCAGAGCAUCUGGAGGAAGAAGACUCAGGGACAUCUGCAGGGACUCUUUGAGUGCUUGAAGGUCAUCCAACAGAGGAUUGAGCAUCA
B22: chr11:75578338:75578339:+_ENSMUSG00000020849_ENSMUST00000067664|perfect_dup|motif|central (ssRNA)
RNA: B12 RNA with U82G, A83G

Substitutions are numbered along the chain they refer to. In all, about 24,000 sequences were measured (“enrichment r”: median about 0.99, highest 2% from about 3.7 on). What follows is part of a selection rich in the highest values, with near analogues and random picks from the rest.

The experiment addresses T1, UNK ZnF1-3. Briefly: nsRBNS (natural sequence RNA bind-n-seq); RBNS binding buffer (assumed for nsRBNS): 25 mM Tris pH 7.5, 150 mM KCl, 3 mM MgCl2, 0.01% Triton X-100, 500 ug/ml BSA, 20 U/ml SUPERase-In, 4 C; UNK is unkempt and MSI1 is Musashi-1; names of the RNAs are library labels; protein concentration not given here; high values mean tight binding.
On to B1, for which the binding signal amounted to 1.03 enrichment R. The same measure for B2: 1.56 enrichment R. With B3 the figure was 0.722 enrichment R. For the molecule B4, the binding signal came to 0.646 enrichment R. With B5 the figure was 2.24 enrichment R.

B6: the binding signal came to 4.38 enrichment R. With B7 the figure was 1.52 enrichment R; with B8, 0.754 enrichment R; with B9, 1.32 enrichment R. The same measure for B10: 1 enrichment R. With B11 the figure was 1.49 enrichment R; with B12, 4.7 enrichment R; with B13, 1.46 enrichment R. In turn, B14 had a binding signal of 3.99 enrichment R. Molecule B15 displayed a binding signal of 3.58 enrichment R. With B16 the figure was 3.29 enrichment R; with B17, 1.26 enrichment R; with B18, 4.13 enrichment R.

The molecule B19 showed a binding signal of 1.22 enrichment R. With B20, the binding signal came to 1.69 enrichment R. The same measure for B21: 1.32 enrichment R; for B22: 5.06 enrichment R.
